Our source for the outcome and AC50 values is PubChem BioAssay (EPA / NIEHS).

The structures appear in SMILES notation. Activity calls are given as the source filed them. How the source made its calls: active means hit-call score of the fitted dose curve at least 0.9, where 1 is the maximum; inconclusive means response in the unintended direction; inactive means score below 0.9.

The nature of this test: Tanguay_ZF_120hpf_MORT_legacy: (Legacy) Oregon State University Tanguay Lab 120 Hour Post-fertilization zebrafish Assay for Mortality (AID 2283633). The protocol:
Tanguay_ZF_120hpf_legacy is a whole embryo, multiplexed endpoint assay using zebrafish larvae exposed for 120 hours post fertilization on a 96-well plate.Tanguay_ZF_120hpf_MORT_legacy is one of one assay component(s) measured or calculated from the Tanguay_ZF_120hpf_legacy assay. It is designed to make measurements of embryonic mortality as detected with brightfield microscopy of developing zebrafish embryos.Data from the assay component Tanguay_ZF_120hpf_MORT_legacy was analyzed into 1 assay endpoints. This assay endpoint, Tanguay_ZF_120hpf_MORT_legacy, was analyzed in the positive analysis fitting direction relative to DMSO as the negative control and baseline of activity. Using a type of viability reporter, gain-of-signal activity can be used to understand changes in developmentals as they relate to the whole embryo. To generalize the intended target to other relatable targets, this assay endpoint is annotated to the embryonic mortality intended target family, where the subfamily is embryonic mortality.
Zebrafish husbandry: Tropical 5D wild-type adult zebrafish were housed in at an approximate density of 1000 per 100 gallon tank at the Sinnhuber Aquatic Research Laboratory, Oregon State University, Corvallis, OR. Each tank was kept at standard laboratory conditions of 28C on a 14-h light/10-h dark photoperiod in fish water consisting of reverse osmosis water supplemented with a commercially available salt (Instant Ocean). Spawning funnels were placed into the tanks the night prior, and embryos were collected and staged. To increase bioavailability, the chorion was enzymatically removed using pronase (63.6mg/ml, >/= 3.5U/mg, Sigma-Aldrich: P5147) at 4 hours post fertilization (hpf) using a custom automated dechorionator.Chemical exposures: Six hpf dechorionated embryos were placed 1 embryo per well in a 96-well plate prefilled with 90 ul of EM using automated embryo placement systems (AEPS). Ten microliters of each row of dilution plate 2 was added to 2 exposure plates. The final DMSO concentration used was 0.64% (vol/vol). Thirty-two embryos were also exposed to 5uM trimethyltin chloride (positive control). Plates were sealed to prevent evaporation and foil covered to reduce light exposure and kept in a 28C incubator. Embryos were statically exposed until 120 hpf. At 24 hpf, embryos were assessed for photomotor response using a custom photomotor response analysis tool (PRAT) and for developmental toxicity endpoints (MO24: mortality at 24 hpf, DP: developmental progression, SM: spontaneous movement, and NC: notochord distortion). At 120 hpf, locomotor activity was measured using Viewpoint Zebralab and assessed for 18 endpoints. Zebrafish acquisition and analysis program (ZAAP), a custom program designed to inventory, acquire, and manage zebrafish data, was used to collect developmental endpoints as either present or absent (i.e., binary responses were recorded). If mortality occurred for an embryo (at either 24 or 120 hpf), the non-mortality endpoints were not measured.
In the case of `CCOCCOCCOCCO`, the compound was called inactive.
Same read-out and setting: for `CCCCC(CC)COC(=O)CCCCCCCCC(=O)OCC(CC)CCCC` (stereo not given) the value was “inactive”.
As a reminder, the AC50 is the concentration giving half of the maximal activity seen. Consider `COc1cccc(-c2ccc(/C=C\CN3CCCCCC3)cc2Cl)c1`, for which the AC50 is 32.4 µM (active).
With `Nc1cccc(N)c1`, the call was inactive.
For `CCCCCCCCCCCCc1ccccc1`, the compound was called inactive.
In the case of `COC(=O)c1c(Cl)c(Cl)c(C(=O)OC)c(Cl)c1Cl`, the result was inactive.
On the same count and under the same terms, for `Oc1ccc2c(c1)-c1ccccc1C2` the value was “inactive”.
On to `O=C1OC(=O)C2C3C=CC(C3)C12` (stereo not given), for which the compound was classed as inactive.
For `O=C(O)CC(O)C(=O)O` (stereo not given), the outcome was inactive.
Same read-out and setting: for `O=C(CCCCCCCCc1cccnc1)N1CCC(C=C(c2ccccc2)c2ccccc2)CC1` the value was “inactive”; for `CNS(=O)(=O)c1cc(C(=O)N2CCC(CCN3C4CCC3CC(n3c(C)nc5ccccc53)C4)(c3cccc(F)c3)CC2)c(Cl)cc1F` (stereo not given), “inactive”; for `C[C@](N)(Cc1ccc(O)c(O)c1)C(=O)O`, “inactive”.
Take `CN(C)c1ccc(Cc2ccc(N(C)C)cc2)cc1`: the call was inactive.
With `COc1ccc(/C=C/S(=O)(=O)NC(=O)c2ccc(C)cc2Cl)cc1`, the result was inactive.
Take `CCCC(=O)OCC`: the outcome was inactive.
Still for that read-out and setting: for `Cn1c(=O)cc(Oc2ccc(F)cc2F)c2cnc(NCC(C)(C)O)nc21` the value was “inactive”; for `COc1ccc(-n2nc(C(F)F)cc2-c2ccc(S(C)=O)cc2)cc1` (stereo not given), “inactive”.
Take `C1=CCCC=CCCC=CCC1`: the compound was classed as inactive.
Same read-out and setting: then `CC(C)=CCC/C(C)=C\CO`, with “inactive”; and `CCCCCCCCO`, with “inactive”.
Still for that read-out and setting: then `O=C(O)c1cc(N=Nc2ccc(S(=O)(=O)Nc3ccccn3)cc2)ccc1O`, with “inactive”; and `CCNc1ccccc1`, with “inactive”; and `CC(C)CCO`, with “inactive”.
Still for that read-out and setting: for `O=C(O)c1cccc(N(Cc2cccnc2)c2ccc(OC(F)F)c(OC(F)F)c2)c1` the value was “inactive”; for `O=c1n(CC2CO2)c(=O)n(CC2CO2)c(=O)n1CC1CO1` (stereo not given), “inactive”.
For the compound `CC[C@H]1OC(=O)[C@H](C)[C@@H](O[C@H]2C[C@@](C)(OC)[C@@H](O)[C@H](C)O2)[C@H](C)[C@@H](O[C@@H]2O[C@H](C)C[C@H](N(C)C)[C@H]2O)[C@](C)(O)C[C@@H](C)C(=O)[C@H](C)[C@@H](O)[C@]1(C)O`, the result was inactive.
Regarding `CCn1nc(Cc2ccccc2)cc1C1CCN(C[C@H]2C[C@H](N(C)[C@@H](C(=O)O)C(C)C)C[C@@H]2c2cccc(F)c2)CC1`, the outcome was inactive.
Take `O=C(NS(=O)(=O)/C=C/c1ccccc1)c1ccc(F)cc1Cl`: the compound was called inactive.
Still for that read-out and setting: for `O=C1CCCCCN1` the value was “inactive”.
Same read-out and setting: then `O=C(O)c1cccc(Oc2ccccc2)c1`, with “inactive”.
Same read-out and setting: for `Cc1ccc(O)cc1` the value was “inactive”; for `O=C(O)CCN(C1(C(=O)NO)CCCC1)S(=O)(=O)c1ccc(Oc2ccc(F)cc2)cc1`, “inactive”.
Take `CCN(C(=O)c1cc(C)cc(OC[C@H](C)Nc2ccncc2)c1)C(C)C`: the compound was called inactive.
Same read-out and setting: for `CCCN(C1CCN(C(=O)C2CCNCC2)CC1)[C@@H]1CCc2ccc(OC)cc2C1` the value was “inactive”; for `Nc1nc2ncc(CNc3ccc(C(=O)N[C@@H](CCC(=O)O)C(=O)O)cc3)nc2c(=O)[nH]1`, “inactive”; for `NC(=O)NO`, “inactive”.
For the compound `On1ccccc1=S`, the compound was called inactive.
For the compound `Cn1cnc([N+](=O)[O-])c1Sc1ncnc2nc[nH]c12`, the result was inactive.
Consider `COCCOCCOCCOC`, for which the outcome was inactive.
Same read-out and setting: then `CNCc1ccc(NC(=O)c2c[nH]c3c2C(=O)CCC3)cc1`, with “inactive”.
